Shown are actives, neighbours in structure and some others; about 4.3% of the full set was active somewhere.
HSF1 inh: HSF1 inhibition; NIH3T3-HGL HSE-luciferase, MG132-induced, luminescence 8 h; hits give low values; activity change, negative = inhibition, % at 7.5 µM (by protocol); 0.77% of 300,000 active; AID 2098;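 active = more than half of replicate wells show activity change below -50%, luminescence cut by over half; inconclusive = some wells, but at most half, below -50%; inactive = no replicate well below -50%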;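 note: luciferase reports HSF-1 transcriptional activity via heat shock element; 0% = median of DMSO wells and -100% = zero luminescence signal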
esBAF inh: blocks esBAF chromatin remodeling in mouse ES cells; Bmi1-luciferase knock-in reporter, 24 h; 100% = twice the neutral-well signal; reporter increase, % at 12.5 µM; 2% of 350,000 active; AID 602393; in the data active = activation above about 40%; inconclusive = no clear call, values can overlap the other calls;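 note: 0% = median of the plate's neutral control wells and 100% = double that signal; a rise in the Bmi1 reporter signal indicates esBAF inhibition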
MITF act: increases MITF-driven TRPM1 promoter luciferase signal; 0.75% of 300,000 active; SK-MEL-5 TRPM1-promoter luciferase, 24 h; % of positive control, neutral wells = 0; activation, % at 12.5 µM;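 active = mean activation of at least 80% with every replicate also reaching 80%; inconclusive = mean reaches 80% but some replicate falls short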;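 note: 0% = neutral control wells and 100% = parthenolide positive control wells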
SMARCA2 activ: SMARCA2 function activation, primary screen | 1% of 370,000 active | MG213 cells, MMTV-luciferase reporter, dexamethasone, overnight | activation, % at 9.1 µM; in the data active = activation above about 7.8%;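 note: 0% = vehicle wells and 100% = reference activator wells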
HSF-1 act: increases HSF-1 driven luciferase reporter signal; NIH3T3-HGL HSF-1 luciferase reporter, MG132, 8 h; 100% = twice DMSO control signal; activation, % at 9 µM; 1.7% of 300,000 active;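 active = mean replicate activation of at least 50% with a set share of replicates each reaching 50%; inconclusive = only one of those two conditions met; inactive = mean below 50% and too few replicates reaching it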;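 note: 0% = median of the neutral control wells and 100% = twice that signal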
Wnt bcat act: activates Wnt/beta-catenin signaling in a reporter cell assay. activator, plate reader. activation, % at 9.35 µM. 1.2% of 300,000 active; in the data active = activation above about 30%, passing the limit was not always enough; inconclusive = no clear call, values can overlap the other calls;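 note: 0% = neutral control wells and 100% = positive control wells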
SMARCA2 act conf: confirmation of SMARCA2 (BRM) function activators; shares compounds with SMARCA2 activ; MG213 cells, MMTV-luciferase with dexamethasone, luminescence, overnight; MG213 cells expressing E1A, Rb sequestered; DMSO wells 0%, reference activator 100%; activation, % at 9.1 µM; 30% of 3,500 active; AID 652260;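 active = activation above its plate's cutoff, the mean activation of tested wells plus 3 SD, cut at about 7.9% in these data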
GAL4-VP16 Luc: activates GAL4-VP16 luciferase, flagging SMARCA2 activator hits; shares compounds with SMARCA2 activ; HEK293 GAL4-VP16 pG5luc reporter, luciferase luminescence; scaled: DMSO wells 0%, SAHA wells 100%; activation, % at 9.1 µM; 41% of 3,500 active; AID 686939;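 active = activation above the solvent-only control well mean plus 3 SD, averaged across control plates, cut at about 5.2% in these data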
Numbers without * were called inactive; ? = inconclusive; nt = no result given.

SMILES	HSF1 inh	esBAF inh	MITF act	SMARCA2 activ	HSF-1 act	Wnt bcat act	SMARCA2 act conf	GAL4-VP16 Luc
CCN1CCc2c(sc(NC(=S)NC(=O)c3ccco3)c2C(N)=O)C1	0.4	nt	nt	9.8*	34.3	-4.2	0.2	3.4
O=C(COC(=O)c1ccc(N2CCCC2=O)cc1)Nc1ccccc1	nt	-4.7	5.2	-0.4	nt	1.7	nt	nt
Cc1cc(C(=O)Nc2cccc3c2O[C@H](CN(C)C(=O)Nc2ccc(F)cc2)[C@H](C)CN([C@@H](C)CO)C3=O)n(C)n1	nt	2.1	nt	nt	nt	nt	nt	nt
O=C(Nc1ccc(Cl)cc1)N[C@@H]1CC[C@H](CCn2cc(-c3ccccc3F)nn2)O[C@@H]1CO	nt	3.0	nt	nt	nt	nt	nt	nt
CCOc1ccc(CNC(=O)CN2C(=O)CSc3ccc(S(=O)(=O)N4CCOCC4)cc32)cc1OC	-2.0	-3.4	-1.0	8.8*	3.1	-1.2	-5.5	-0.5
CCC(=O)N[C@@H]1CC[C@@H](CCn2cc(-c3cccc(OC)c3)nn2)O[C@H]1CO	nt	1.8	nt	nt	nt	nt	nt	nt
Cc1ccc2oc3nc(C)c(C(=O)O)cc3c(=O)c2c1	3.1	nt	-8.9	-0.8	0.4	nt	nt	nt
O=c1[nH]c(CSc2nc3ccccc3s2)nc2ccccc12	38.7	47.4*	30.3	8.4*	44.9	28.2	3.2	4.2
CCc1nnc(N/N=C\c2ccc(OC(C)=O)c(OC)c2)n1N	?	-4.1	-8.9	8.6*	-61.8	0.7	-1.6	1.6
Cc1cccc(C)c1NC(=O)CSc1nnc(-c2cccnc2)o1	0.6	nt	-9.9	-0.7	-13.3	-0.5	nt	nt
Cc1ccc(NC(=O)c2ccc([N+](=O)[O-])cc2Cl)nc1	13.6	nt	43.9	9.1*	52.2*	12.1	5.6	9.7*
Cc1noc(NS(=O)(=O)c2ccc(N/C=C\C(=O)c3ccccc3)cc2)c1C	-2.6	nt	-4.1	3.8	8.8	-0.9	nt	nt
O=C(C(c1ccccc1)N1CCOCC1)N1CCOCC1 (stereo unspecified)	-2.4	nt	9.5	2.8	-4.7	nt	nt	nt
COC(=O)c1ccc2nc(NC(=O)C3CC3)sc2c1	19.1	-22.4	60.6	11.6*	27.5	27.6	8.7*	5.3*
CCOC(=O)c1ccc(-n2c(CN3CCC(C(N)=O)CC3)nc3ccc([N+](=O)[O-])cc3c2=O)cc1	5.4	17.1	2.6	4.7	-6.9	0.4	nt	nt
CC(C)c1cccc(-c2csc(C(O)c3ccco3)n2)c1 (stereo unspecified)	nt	53.7*	nt	9.2*	nt	16.4	6.0	4.3
c1ccc2c(NCCCN3CCOCC3)c3ccccc3nc2c1	nt	nt	nt	15.3*	nt	8.2	27.7*	1.3
Nc1ccc(-c2nnn(Cc3ccccc3)n2)cc1	nt	19.4	nt	1.8	nt	4.3	nt	nt
O=C(NCc1ccc(F)cc1)c1ccc2c(=O)n3c(nc2c1)CCCCC3	0.9	6.7	nt	-0.9	13.7	-3.9	nt	nt
C[C@H](CO)N1C[C@H](C)[C@H](CN(C)S(=O)(=O)c2ccc(Cl)cc2)OCc2ccccc2-c2ccccc2C1=O	nt	6.2	nt	nt	nt	nt	nt	nt
O=C(CSC1CCc2ccccc21)NN=Cc1ccco1 (stereo unspecified)	nt	nt	nt	7.0	nt	-2.8	nt	nt
Cc1ccccc1C(=O)NC(CC(C)C)C(=O)OCc1cc(=O)n2cc(Br)ccc2n1 (stereo unspecified)	21.8	nt	60.1	9.4*	47.8	nt	4.6	8.8*
COc1ccc(Cc2c(-c3ccc(F)cc3)nc3ccc(C)cn23)c(C)c1	nt	nt	nt	9.6*	nt	0.2	2.0	6.4*
COc1ccc(C(=O)Nc2cccc(/C(C)=N\NC(=O)c3ccoc3C)c2)cc1OC	24.3	14.0	26.5	8.4*	31.3	5.1	-2.9	7.9*
COc1ccccc1NC(=O)C/C(C)=N/NC(=O)c1ccccn1	18.6	14.1	nt	11.9*	16.5	1.7	-1.1	3.5
SMILES	HSF1 inh	esBAF inh	MITF act	SMARCA2 activ	HSF-1 act	Wnt bcat act	SMARCA2 act conf	GAL4-VP16 Luc
CC1CCCCN1C(=O)CSc1nnc(-c2ccccc2O)o1 (stereo unspecified)	20.4	26.6	31.7	8.9*	29.1	13.5	1.7	10.1*
CCN(C[C@H]1N[C@@](Cc2ccccc2)(C(=O)OC)[C@H]2C(=O)N(Cc3ccccc3)C(=O)[C@@H]12)C(=O)NC(C)C	nt	-1.4	-1.0	9.2*	nt	-1.5	-4.2	1.3
O=C(NCc1cccnc1)Nc1ccc(Cl)c(Cl)c1	5.8	29.9	21.4	8.1*	24.9	2.3	1.0	3.3
Cc1ccc(S(=O)(=O)NC(=O)NC(C)c2ccc(F)cc2)cc1 (stereo unspecified)	-6.3	1.1	-5.5	8.0*	-2.0	-2.8	-0.3	0.8
C[C@@H]1CN([C@H](C)CO)C(=O)c2cc(-c3ccccc3)cnc2O[C@@H]1CN(C)C(=O)Cc1ccccn1	nt	-3.2	nt	nt	nt	nt	nt	nt
c1ccc(-c2cc(NCCN3CCCCC3)c3ccccc3n2)cc1	1.6	-10.0	-49.5	24.6*	28.7	-0.1	77.6*	0.4
Fc1ccc(NCc2cn3ccccc3n2)cc1	nt	?	62.8	9.7*	nt	nt	7.5	6.3*
C[C@H](CO)N1C[C@H](C)[C@H](CN(C)CC2CC2)Oc2ccc(NC(=O)CCC(F)(F)F)cc2CC1=O	nt	2.7	nt	nt	nt	nt	nt	nt
O=C(C1=C(O)C(=O)N(c2nccs2)C1c1ccccc1)c1cc2ccccc2o1 (stereo unspecified)	0.5	nt	nt	14.1*	24.1	?	-1.2	3.4
CCN(C1CCCCC1)S(=O)(=O)c1ccc(-n2cnnn2)c(C)c1	-7.0	3.4	2.4	9.3*	-6.1	-1.8	-3.9	2.2
COc1ccc(-c2nc(-c3ccc(C(=O)O)cc3)no2)cc1	9.6	5.4	-14.4	8.4*	26.1	14.2	8.4*	14.8*
C[C@H](CO)N1C[C@H](C)[C@H](CN(C)C(=O)CCCN(C)C)OCCCC[C@H](C)Oc2ccc(NC(=O)Nc3ccc(C(F)(F)F)cc3)cc2C1=O	nt	1.7	nt	nt	nt	nt	nt	nt
O=C(CN1C(=O)S/C(=C/C=C/c2ccccc2)C1=O)Nc1ccc(C(=O)O)cc1	3.6	nt	5.1	12.2*	30.3	10.7	0.7	0.5
Cc1ccsc1C(=O)OCC(=O)NCCC1=CCCCC1	15.2	nt	38.6	8.4*	11.8	-1.2	9.7*	4.8
CCNC(=O)C[C@@H]1CC[C@H]2[C@@H](COc3ccc(NC(=O)Nc4cccc(Cl)c4)cc3C(=O)N2C)O1	nt	0.4	nt	nt	nt	nt	nt	nt
CCn1c(O)c(N=Nc2ccc(Cl)c(C(=O)O)c2)c2ccccc21	-1.0	nt	12.5	10.9*	-6.7	3.2	-4.2	1.2
COc1cccc2nc3c(C(=O)NCCN(C)C)cccc3cc12	nt	nt	nt	10.0*	nt	2.1	41.5*	2.2
C/C=C/c1ccc(OCC(=O)O)c(OC)c1	-3.3	-1.3	-0.6	-1.3	2.3	0.8	nt	nt
COc1cc2c(cc1OC)C(c1cc3ccc(C)cc3[nH]c1=O)N(C(=O)c1ccco1)CC2 (stereo unspecified)	10.7	-0.5	7.5	11.1*	8.0	-1.6	0.4	1.3
Cc1cc(C(=O)COC(=O)c2cccnc2Cl)c(C)n1C	nt	-50.4	18.7	-0.4	nt	14.6	nt	nt
COc1cccc(-c2cnc3c(c2)C(=O)N([C@@H](C)CO)C[C@@H](C)[C@H](CN(C)Cc2ccc(C(=O)O)cc2)O3)c1	nt	0.0	nt	nt	nt	nt	nt	nt
